Bioassay records as filed in PubChem.
The entries come from a sample that favours hits as a whole.
ST2 IL33 inh – IL1RL1 inhibition. AlphaLISA ST2-Fc/biotin-IL-33 interaction, 1 h. Q01638. 78,000 compounds, 2.3% hits. inhibition, % for hits at 17 µM. AID 1259354; in the data active = inhibition above about 30%
Target sequence (Q01638 whole entry, looked up): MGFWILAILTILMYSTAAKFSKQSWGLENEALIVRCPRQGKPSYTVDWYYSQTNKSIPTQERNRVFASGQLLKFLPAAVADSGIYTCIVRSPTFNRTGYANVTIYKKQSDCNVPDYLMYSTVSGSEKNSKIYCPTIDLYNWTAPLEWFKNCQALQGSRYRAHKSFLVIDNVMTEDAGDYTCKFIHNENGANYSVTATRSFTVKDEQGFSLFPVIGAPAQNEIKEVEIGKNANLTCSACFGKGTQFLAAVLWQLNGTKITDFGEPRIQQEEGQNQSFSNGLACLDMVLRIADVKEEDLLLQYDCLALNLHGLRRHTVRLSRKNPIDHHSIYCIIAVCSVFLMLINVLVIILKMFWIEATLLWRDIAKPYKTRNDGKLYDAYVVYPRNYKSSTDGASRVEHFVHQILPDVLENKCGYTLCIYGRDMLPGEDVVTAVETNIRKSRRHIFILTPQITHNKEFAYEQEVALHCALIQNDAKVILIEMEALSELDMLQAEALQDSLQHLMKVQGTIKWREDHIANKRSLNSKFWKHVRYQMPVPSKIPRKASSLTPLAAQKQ
Numbers without * were called inactive; i = inactive; ! = a repeat was not active.

SMILES | ST2 IL33 inh
CCOc1cc(/C=C(\C#N)c2nn(-c3ccccc3)c(N)c2C#N)cc(Br)c1OC | 31%*
Oc1oc(-c2ccc(Cl)cc2)nc1C=Nc1ccccc1Br | 31%*
O=C(O)C[C@@H]1CCN(C(=O)Nc2ccccc2)C[C@@H]1CCN1CCN(c2ccc(F)cc2)CC1 | 69%*
CCn1cc(C=C2C(=O)OC(C)(C(C)(C)C)OC2=O)c2ccccc21 (stereo not given) | 44%*
Cn1c(=O)c2c(nc(CN3CCN(c4ccc(F)cc4)CC3)n2CC(N)=O)n(C)c1=O | i
Clc1ccc(-c2noc([C@@H]3Cc4nc[nH]c4CN3Cc3cccs3)n2)cc1 | 30%*
Cc1nccn1CCn1cnc(-c2ccccc2)c1-c1cccc2cccnc12 | i
COc1ccc2nc3oc(C(=O)Nc4ccccc4F)cc3cc2c1 | i
COc1ccc(Cl)cc1/C=C1\C(=O)N(c2cccc(C(=O)O)c2)N=C1C | i
COCCCN1C(=O)N(Cc2ccccc2)C(=O)C12CCN(Cc1c(F)cccc1Cl)CC2 | 32%*
O=S(=O)(c1ccccc1)c1nc(-c2ccc(Cl)cc2)oc1NCc1ccco1 | i
Cc1cc(C(=O)N2CCC3(CCCN(C)C3=O)C2)c2ccc(F)cc2n1 (stereo not given) | i
COc1ccc(CNS(=O)(=O)c2ccc3c(c2)CCN3C(=O)C2CC2)cc1 | i
O=C(NCCCN1CCOCC1)C1CCN(CC2CCCCC2)CC1 | i
Cc1cccc(OCC(=O)Nc2cc([N+](=O)[O-])ccc2C)c1 | i
CCN(Cc1noc(CC(C)C)n1)Cc1cccc(F)c1O | i
CC(C)c1ccc(NC(=O)O[C@@H]2CO[C@H]3[C@@H]2OC[C@@H]3NC(=O)Nc2cccc(C#N)c2)cc1 | i
Cc1nc2c(C(=O)NCCc3ccccc3)c[nH]n2c(=O)c1Cc1ccc(Cl)cc1 | i
CC(=O)N(CN1C(=O)CCC1=O)c1cccc(Cl)c1 | i
CCSc1nc2ccc([N+](=O)[O-])cc2[nH]1 | i
CC(=O)NC(=O)c1cc2cc(Br)ccc2oc1=Nc1ccc(C#N)cc1 | 32%*
Cc1noc(C)c1-c1ccc(Cl)c(Cl)c1 | 49%*
Cc1c(NC(=O)CN2C(=O)c3cccc([N+](=O)[O-])c3C2=O)c(=O)n(-c2ccccc2)n1C | i
COC(=O)[C@@H]1Cc2ncn(Cc3ccc(Cl)cc3)c2CN1C(=O)c1ccccc1OC | i
COc1ccc(C(=O)NC[C@H]2O[C@@H](CO)[C@@H](O)[C@H]2N2CCN(c3cccc(C(F)(F)F)c3)CC2)cc1 | i
SMILES | ST2 IL33 inh
Cc1cc2n(n1)C(c1ccc(Cl)cc1)CC(c1ccccc1)=N2 (stereo not given) | 30%*!
CC(C)Cn1cc(C(=O)NC2CCCCC2)c2c3ccccc3n(C)c2c1=O | 36%*
COc1ccc(S(=O)(=O)NCC(C)C)cc1OC | i
Cc1cc(C)c(S(=O)(=O)N2CCN(c3ccccc3)CC2)cc1C | i
Cc1nc2cc(CCO)ccc2s1 | i
CC(C)CN1CCC(CNC(=O)c2ccc(NC3CCN(C)CC3)nc2)C1 (stereo not given) | i
c1cc2c(-c3ccc(NC4CCCC4)nn3)cc(NC3CCNCC3)nc2[nH]1 | 40%*
CCOC(=O)C1(C/C=C/c2ccccc2)CCCN(C(=O)Cn2cnnn2)C1 (stereo not given) | i
CC(C)(C)CC(=O)N[C@@H]1C=C(C(=O)NCCC(N)=O)C[C@@H](O)[C@@H]1O | 83%*
CC(C)Cc1cc(C(=O)Nc2cc(Cl)ccc2O)no1 | i
Cc1ccccc1N=Cc1cc([N+](=O)[O-])ccc1O | i
Cc1ccc(C(=O)/C=C(\c2ccccc2)N2CCCCC2)cc1 | 30%*
O=C1CC(N2CCOCC2)C(=O)N1c1ccc(Br)cc1Br (stereo not given) | i
CC1(C)CC(=O)C2=C(C1)NC1=C(C(=O)CC(C)(C)C1)C2c1ccccc1 | i
COc1cccc2cc(C(=O)NC(C)=O)c(=Nc3ccc(C(F)(F)F)cc3)oc12 | i
NC(=O)CCNC(=O)C1=C[C@@H](NC(=O)Cc2cccs2)[C@@H](O)[C@H](O)C1 | i
CCCCc1cc(C[C@H]2CNCC[C@H]2CC(=O)N2CCN(C(C)=O)CC2)no1 | 43%*
O=C(CCN1CCCCCC1=O)NC1CCCN(Cc2ccccn2)C1 (stereo not given) | i
O=c1oc2ccccc2cc1C1=Nn2c(nnc2-c2cccc(F)c2)SC1 | i
FC(F)(F)c1ccc(-c2noc(CN3CCCC(CN4CCOCC4)C3)n2)cc1 (stereo not given) | i
COc1ccc(N2CCN(Cc3nc4c(c(=O)[nH]c(=O)n4C)n3C(C)C(C)=O)CC2)cc1 (stereo not given) | i
COc1ccc(C2C(=C(O)c3ccc([N+](=O)[O-])cc3)C(=O)C(=O)N2CCO)c(OC)c1 (stereo not given) | i
Cc1cc(NC(=O)CN2C(=O)S/C(=C\c3ccc(Cl)cc3)C2=O)no1 | i
COc1ccc(-c2cc3ccccc3[nH]2)cc1 | i
O=C(CCc1ccccc1)n1cc([N+](=O)[O-])cn1 | i
SMILES | ST2 IL33 inh
Cc1ccc(-c2csc(/C(C#N)=C/c3ccccc3[N+](=O)[O-])n2)c(C)c1 | 57%*
COc1cc(OC)cc(C(=O)N2CCN=C2SCc2ccccc2F)c1 | i
CN1CCN(C(=O)CC[C@@H]2CNC(=O)[C@@H]3C[C@H](NC(=O)Nc4ccccc4)CN23)CC1 | i
Cc1ccc(-c2nc3cnccn3c2Nc2ccc3c(c2)OCO3)o1 | i
CC1=C(C(=O)Nc2ccccc2C)C(c2ccc(F)c(F)c2)C2=C(CC(C)(C)CC2=O)N1 (stereo not given) | i
CN1C(=O)c2ccccc2Sc2ccc(C(=O)NCCN3CCOCC3)cc21 | i
O=C(Cc1cccs1)N1CCc2c(c(C(=O)N3CCOCC3)nn2CCCc2ccccc2)C1 | i
COCc1nc(N(C)Cc2cc(-c3cccnc3)no2)c2cnn(C)c2n1 | i
O=C(NCCN1CCOCC1)C1c2ccccc2C(=O)N2CCc3ccccc3C12 (stereo not given) | i
O=C(CCC1=NS(=O)(=O)c2ccccc2N1)Nc1ccc(F)c(F)c1 | i
CCCN1C(=O)C(=O)c2cc(Br)ccc21 | i
CCN(CC)CCNC(=O)c1ccc2c(c1)N(Cc1ccc(C)cc1)CCS2 | i
Cc1cccc(NS(=O)(=O)c2cccnc2)c1C | i
O=C(N1CCCCC1)[n+]1ccc(N2CCOCC2)cc1 | i
COc1ccc(C(C[N+](=O)[O-])Sc2ccccc2N)cc1 (stereo not given) | 32%*!
CC1CC(=O)C2=C(C1)OC(N)=C(C#N)C2c1ccc(F)c(F)c1 (stereo not given) | i
Cc1nc2ccccc2c2c1C(=O)N(c1ccc(C(N)=O)cc1)C2=O | i
COCCN1C(=O)N(Cc2cccnc2)C(=O)C12CCN(Cc1ccc(OC)c(OC)c1)CC2 | i
O=C(Nc1c2c(nn1-c1ccc(F)cc1)CS(=O)C2)c1cccs1 (stereo not given) | i
CC(=O)Nc1ccc(N=Cc2ccccc2O)cc1 | i
CCCOc1ccc2oc(=O)c3c(c2c1)CCCN3C(=O)CN1CCCC(C(=O)OCC)C1 (stereo not given) | i
OCC1(O)CCN(c2nc3ccccc3s2)CC1 | i
CCn1nc(C(=O)O)c2c1CCC(NCCN1CCCOC1=O)C2 (stereo not given) | i
CNc1ncc(CN(C)C(=O)c2cccc(Cn3cccn3)c2)cn1 | i
Cc1ccccc1NC(=O)c1cccc(S(=O)(=O)Nc2cccc([N+](=O)[O-])c2)c1 | i
CCOc1ccc(N(C(C)C(=O)NCc2ccco2)S(C)(=O)=O)cc1 (stereo not given) | i
O=C(O)c1ccc(CN2Cc3[nH]cnc3C[C@H]2c2nc(-c3cccc([N+](=O)[O-])c3)no2)cc1 | i
Cc1ccc(OCCCN2CCCCC2)c([N+](=O)[O-])c1 | i
O=C(Nc1ccc([N+](=O)[O-])cc1)c1cc2cc(Br)cc(Br)c2oc1=O | i
